From PubChem BioAssay (NCATS)
Values joined by “and” are separate entries in the source; they are usually repeats but may differ in a detail not shown here. Equal entries are not always repeated. Records with an inconclusive call do not appear. Active and inactive are the calls of the source. Calls follow the shape of the dose curve; as a rule, active = well fitted curve in the direction sought with a large enough effect; inconclusive = small, poorly fitted or top-dose-only effect, or another doubt; inactive = no such curve, though single readings can be large; an effect the other way counts as inactive or inconclusive.

Experiments:
[1] = biological target: Cellular tumor antigen p53 (Homo sapiens) (UniProt P04637); assay: Primary qHTS for small molecule compounds that upregulate eGFP-tagged delta133p53alpha (in N-terminal) cells. (AID 2060322); conditions: NCI-H358 eGFP-delta133p53alpha fluorescence, 24 h; activation: hits give high values; also: nearly all actives have a fitted effect of over 75% in size; also: potency is read from the fitted curve at half-maximal effect;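 as to activation: cells pre-induced with doxycycline then dosed without doxycycline; 0% = DMSO vehicle and 100% = reference activator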
Cellular tumor antigen p53 (Homo sapiens), sequence (P04637 whole entry, looked up): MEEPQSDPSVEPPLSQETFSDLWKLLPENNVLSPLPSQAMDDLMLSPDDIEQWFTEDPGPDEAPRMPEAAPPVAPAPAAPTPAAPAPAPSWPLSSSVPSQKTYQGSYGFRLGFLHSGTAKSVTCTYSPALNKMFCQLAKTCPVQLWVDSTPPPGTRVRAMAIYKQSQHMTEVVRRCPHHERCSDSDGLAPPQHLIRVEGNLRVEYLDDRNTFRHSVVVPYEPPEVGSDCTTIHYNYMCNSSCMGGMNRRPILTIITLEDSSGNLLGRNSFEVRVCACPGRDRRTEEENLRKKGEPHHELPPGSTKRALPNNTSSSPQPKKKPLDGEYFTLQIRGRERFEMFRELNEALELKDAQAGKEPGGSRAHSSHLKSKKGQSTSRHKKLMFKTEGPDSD
In short: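 NCI-H358 cells pre-induced 24 h with 10 ng/ml doxycycline for eGFP-delta133p53alpha, plated dox-free and exposed 24 h at 37C to titrated compounds. Fixed, Hoechst-stained; gated GFP peak intensity by laser scanning cytometry, normalized to DMSO (0%) and 57.5 uM 5-azacytidine (100%).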

[2] = biological target: Aldehyde dehydrogenase, mitochondrial (Homo sapiens) (UniProt P05091); assay: qHTS for Inhibitors of the Aldehyde Dehydrogenase Family (ALDH2) Primary screen (AID 2061308); conditions: ALDH2 enzyme inhibition qHTS, 1536-well; series mostly up to 56 µM;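 also: plate controls were vehicle for no effect and reference inhibitor for full effect; nearly all actives have a fitted effect of over 55% in size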
[3] = biological target: Retinaldehyde dehydrogenase 3 (Homo sapiens) (UniProt P47895); assay: qHTS for Inhibitors of the Aldehyde Dehydrogenase Family (ALDH1A3) Validation screen (AID 2061312); conditions: ALDH1A3 enzyme inhibition qHTS validation, fluorescence; series mostly up to 84.7 µM; also: % is scaled to controls: 0 for no effect and ±100 for the full control effect; nearly all actives have a fitted effect of over 45% in size
[4] = biological target: Retinaldehyde dehydrogenase 3 (Homo sapiens) (UniProt P47895); assay: qHTS for Inhibitors of the Aldehyde Dehydrogenase Family (ALDH1A3) Primary screen (AID 2061315); conditions: ALDH inhibition qHTS; series mostly up to 56 µM;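 also: plate controls were DMSO vehicle for no effect and reference inhibitor for full effect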

Cc1c(C(=O)Nc2ccc(N3CCC(N4CCOCC4)CC3)c(C#N)c2)cnn1-c1ccc(Cl)cc1
inactive: activation [1] 15.8% | Potency [2] | Potency [3] | Potency [4]

CN1CCN(C2=Nc3ccccc3Nc3ccc(OS(=O)(=O)C(F)(F)F)cc32)CC1
inactive: activation [1] -11.9% | Potency [2] | Potency [3] | Potency [4]

CC(C)(C)NCC(O)COc1cccc2c1CCCC2=O (configuration not stated)
inactive: activation [1] -7.64% | Potency [2] | Potency [3] | Potency [4]

Cc1ccc(Cl)cc1N(CC(=O)Nc1c(F)cccc1F)S(C)(=O)=O
inactive: activation [1] 0.955% | Potency [2] | Potency [3] | Potency [4]

Cc1cc(C)c(S(=O)(=O)N(Cc2ccc(-c3cccc(S(C)(=O)=O)c3)cc2)Cc2ccc(C(F)(F)F)o2)c(C)c1
inactive: activation [1] -0.955% | Potency [2] | Potency [3] | Potency [4]

Cc1oc(S(=O)(=O)N2CCCCC2)cc1NC(=O)Nc1ccccc1
inactive: activation [1] 0.955% | Potency [2] | Potency [3] | Potency [4]

COc1ccc2cc(-c3cc(-c4cc(Cl)cc(Cl)c4)nn3C(C)c3ccc(C(=O)NCCC(=O)O)cc3)ccc2c1 (configuration not stated)
inactive: activation [1] 29.1% | Potency [2] | Potency [3] | Potency [4]

CCCCc1c(-c2ccc(OC)cc2)[nH]c2nccnc12
inactive: activation [1] 5.25% | Potency [2] | Potency [3] | Potency [4]

O=[N+]([O-])c1cn2c(n1)OCC(OCc1ccc(OC(F)(F)F)cc1)C2 (configuration not stated)
inactive: activation [1] -10% | Potency [2] | Potency [3] | Potency [4]

Cc1ccc(CCCO)c(NCc2ccc3nc(NCCCN4CCOCC4)n(Cc4nc(C)ccc4O)c3c2)c1
inactive: activation [1] 14.3% | Potency [2] | Potency [3] | Potency [4]

CC1(C)CCC(C)(C)c2cc([C@@H](O)C(=O)Nc3ccc(C(=O)O)cc3F)ccc21
inactive: activation [1] -4.77% | Potency [2] | Potency [3] | Potency [4]

CCN(CC)Cc1ccc(C(=O)N(CCc2ccccc2OC)[C@@H]2CCNC2)cc1
inactive: activation [1] 3.34% | Potency [2] | Potency [3] | Potency [4]

Cc1ccc(COC(=O)N2CC[C@@H](CNc3ncccn3)[C@@H](F)C2)cc1
inactive: activation [1] 1.91% | Potency [2] | Potency [3] | Potency [4]

Cc1ccc(C2(C(=O)N3CCC(n4nc(-c5ccccc5)oc4=O)CC3)CC2)cc1
inactive: activation [1] -1.91% | Potency [2] | Potency [3] | Potency [4]

CN(C)c1nc(NC2CCC(NCCc3ccc(Br)cc3OC(F)(F)F)CC2)nc2ccccc12 (configuration not stated)
active: Potency [1] 13.5 µM
inactive: Potency [2] | Potency [3] | Potency [4]

Cc1cc(C(=O)Nc2cccc(C(=O)Nc3cccc(C(F)(F)F)c3)c2)on1
inactive: activation [1] -7.16% | Potency [2] | Potency [3] | Potency [4]

Cn1c(=O)cc(N2CCCC(N)C2)n(Cc2cc(F)ccc2C#N)c1=O (configuration not stated)
inactive: activation [1] -2.86% | Potency [2] | Potency [3] | Potency [4]

CC(C)C(=O)Oc1ccc(CO)cc1[C@H](CCN(C(C)C)C(C)C)c1ccccc1
inactive: activation [1] 16.6% and 0.955% | Potency [2] | Potency [3] | Potency [4]

CCOC(=O)N1CCC(NCCNC(=O)c2ccccc2C)CC1
inactive: activation [1] 6.68% | Potency [2] | Potency [3] | Potency [4]

CCCn1c(=O)c2[nH]c(-c3ccc(OCC(=O)O)cc3)nc2n(CCC)c1=O
inactive: activation [1] -5.73% | Potency [2] | Potency [3] | Potency [4]

COc1ccccc1N1CCN(CC[C@@](C)(C(=O)C2CCCCC2)c2ccccc2)CC1
inactive: activation [1] 8.11% | Potency [2] | Potency [3] | Potency [4]

O=C(CC1NCCC[C@H]1O)Cn1cnc2cc(Br)c(Cl)cc2c1=O (some centres not stated)
inactive: activation [1] 5.25% | Potency [2] | Potency [3] | Potency [4]

O=C(NCC1CCN(Cc2cccc(Cl)c2)CC1)[C@@H]1CCCN(c2ncnc3c2nc2n3CCCC2)C1
inactive: activation [1] 0% | Potency [2] | Potency [3] | Potency [4]

CCN(CC)C(=O)C(c1ccccc1)N1CCN(c2ccc(NC(=O)c3ccccc3-c3cccnc3)cc2F)CC1 (configuration not stated)
inactive: activation [1] -6.21% | Potency [2] | Potency [3] | Potency [4]

NC(=O)CCCSc1nc(N)nc(-c2c(Cl)cc3c4c(cccc24)COC3)n1
inactive: activation [1] -8.59% | Potency [2] | Potency [3] | Potency [4]

COC(=O)N1CCC(n2ncc3c(N4CCOCC4)nc(-c4ccc(NC(=O)NC5CC5)cc4)nc32)CC1
inactive: activation [1] 12.4% | Potency [2] | Potency [3] | Potency [4]

CC(C)(C)C(=O)C(Oc1ccc(Cl)cc1)n1ccnc1 (configuration not stated)
inactive: activation [1] -37.9% and -2.39% | Potency [2] | Potency [3] | Potency [4]

COCCN1CCC(C(=O)NO)(S(=O)(=O)c2ccc(Oc3ccc(OC(F)(F)F)cc3)cc2)CC1
inactive: activation [1] -13.4% | Potency [2] | Potency [3] | Potency [4]

COc1ccc(NC(=O)c2ccc(-c3ccc(-c4nnc(C)o4)cc3C)cc2)cc1N1CCN(C)CC1
inactive: activation [1] -6.21% | Potency [2] | Potency [3] | Potency [4]

CC(=O)O[C@]1(C(C)=O)CC[C@H]2[C@@H]3C[C@H](C)C4=CC(=O)C=C[C@]4(C)[C@@]3(F)[C@@H](O)C[C@@]21C
inactive: activation [1] 1.91% | Potency [2] | Potency [3] | Potency [4]

CCCCN1CCCC[C@H]1C(=O)Nc1c(C)cccc1C
inactive: activation [1] -18.6% and -5.25% | Potency [2] | Potency [3] | Potency [4]

CN1CCN(Cc2ccc(NC(=O)Cc3ccc(Oc4cc(NC(=O)C5CC5)ncn4)cc3)cc2C(F)(F)F)CC1
inactive: Potency [2] | Potency [3] | Potency [4]
active: Potency [1] 6.75 µM

CCOC(=O)C(CCc1ccccc1)NC1CSC(c2cccs2)CN(CC(=O)O)C1=O (configuration not stated)
inactive: activation [1] -0.477% | Potency [2] | Potency [3] | Potency [4]

O=C1NC(=O)C(c2cn3c4c(cccc24)CCC3)C1c1c[nH]c2ccccc12 (configuration not stated)
inactive: activation [1] 18.6% | Potency [2] | Potency [3] | Potency [4]

CCCC(=O)C1CCN(c2ncnc3c2CN(C(=O)c2ccc(-c4ccccc4)cc2)CC3)CC1
inactive: activation [1] -12.4% | Potency [2] | Potency [3] | Potency [4]

CS(=O)(=O)NCC1CCC(Nc2nc3c(s2)CCSc2ccccc2-3)CC1 (configuration not stated)
inactive: activation [1] -6.21% | Potency [2] | Potency [3] | Potency [4]

Cc1nc(C(=O)N2CCC[C@H]2Cc2nnc(-c3ccccc3)o2)c(-c2ccccc2F)s1
inactive: activation [1] 3.82% | Potency [2] | Potency [3] | Potency [4]

CC(NC(=O)CCc1nc2ccccc2c(=O)[nH]1)c1ccccc1 (configuration not stated)
inactive: activation [1] -1.43% | Potency [2] | Potency [3] | Potency [4]

O=c1[nH]c2ccccc2n1CCN1CCN(c2cccc(C(F)(F)F)c2)CC1
inactive: activation [1] -3.34% | Potency [2] | Potency [3] | Potency [4]

COc1cccc(-c2ccc([C@@H](Oc3cc(-c4ccc(C[C@H](N)C(=O)O)cc4)nc(N)n3)C(F)(F)F)cc2)c1
inactive: activation [1] -13.4% | Potency [2] | Potency [3] | Potency [4]

CCOC(=O)COc1ccc2c(c1)C[C@@H](NC[C@H](O)c1cccc(Cl)c1)CC2
inactive: activation [1] 11.9% | Potency [2] | Potency [3] | Potency [4]

CNC(=O)c1ccc2c(c1)CCO[C@H]2CCN1CCN(c2ccc(OC)cc2)CC1
inactive: activation [1] -25.3% | Potency [2] | Potency [3] | Potency [4]

COC(=O)CC1CC(c2ccc(O)cc2)=NO1 (configuration not stated)
inactive: activation [1] -0.955% | Potency [2] | Potency [3] | Potency [4]

O=C(O)[C@H](Cc1ccccc1)Oc1ccc(-c2ccccc2)cc1
inactive: activation [1] -3.34% | Potency [2] | Potency [3] | Potency [4]

O=C(O)c1ccc(S(=O)(=O)N(Cc2ccc(OC(F)(F)F)cc2)c2ncc(C(F)(F)F)cc2Cl)cc1
inactive: activation [1] -2.86% | Potency [2] | Potency [3] | Potency [4]

CCC(=O)N1CCOc2c(cc(-c3ccc(OC)c(OC)c3)cc2OC[C@H]2CCCN(C)C2)C1
inactive: activation [1] -0.477% | Potency [2] | Potency [3] | Potency [4]

CCOc1ccc(-c2nc(-c3cccc4c3CCC4NCCO)no2)cc1OCC (configuration not stated)
inactive: activation [1] -0.955% | Potency [2] | Potency [3] | Potency [4]

Cc1c(C(=O)NCc2cccnc2)nn(-c2ccc(Cl)cc2Cl)c1-c1ccc(Cl)cc1
inactive: activation [1] 21% | Potency [2] | Potency [3] | Potency [4]

Cn1c2ccc(F)cc2c2c(C(=O)N3CCCC3)cn(-c3ccccc3)c(=O)c21
inactive: activation [1] -5.25% | Potency [2] | Potency [3] | Potency [4]

CC(=O)NC1=NN(C(C)=O)C(C)(c2ccccc2)S1 (configuration not stated)
inactive: Potency [2] | Potency [3] | Potency [4]
active: Potency [1] 12 µM

COC(=O)C(Cc1ccc(OCCn2c(=O)sc3cc(C(=O)c4ccccc4)ccc32)cc1)C(=O)OC
inactive: activation [1] -10.5% | Potency [2] | Potency [3] | Potency [4]

O=C(O)C[C@@H](NC(=O)c1cc(-c2ccc(-c3ccncc3)cc2)cs1)c1ccccc1
inactive: activation [1] -1.43% | Potency [2] | Potency [3] | Potency [4]

CNC(=O)c1ccc2cc([C@@]3(O)CCn4cncc43)ccc2c1
inactive: activation [1] -9.55% | Potency [2] | Potency [3] | Potency [4]

C[C@@H]([C@@H](O)c1ccc(O)cc1)N1CCC(O)(c2ccccc2)CC1
inactive: activation [1] 5.25% | Potency [2] | Potency [3] | Potency [4]

O=c1[nH]cnc2c1ncn2[C@@H]1O[C@H](CO)[C@@H](O)[C@H]1O
inactive: activation [1] -11.7% and 6.21% | Potency [2] | Potency [3] | Potency [4]

Cc1cccc2c1CC[C@H](CN1CCC(c3c(Cl)cccc3Cl)CC1)C[C@@H]2O
inactive: activation [1] 11.9% and -7.16% | Potency [2] | Potency [3] | Potency [4]

O=C(Nc1ccc(S(=O)(=O)Nc2ccccc2Cl)c(Cl)c1)c1ccccn1
inactive: activation [1] 15.8% | Potency [2] | Potency [3] | Potency [4]

O=C(NCCCn1ccnc1)c1cc(-c2ccco2)on1
inactive: activation [1] -9.07% | Potency [2] | Potency [3] | Potency [4]
